The source made the active and inactive calls. Unless noted, no rule for the calls is given here.

Z-score and composite z-score data for nine compounds are collected here from PubChem BioAssay.

A short description of assay [1]: compound effects on lung adenocarcinoma cell viability – A549, calcein-AM fluorescence, 48 h, basal, profiling panel (AID 1162). Also: test concentration not given here. Particulars: higher = more signal.
A short description of assay [2]: compound effects on differentiated 3T3-L1 adipocyte viability – cell-based, 3T3-L1 adipocytes, calcein-AM fluorescence, 48 h, basal, profiling panel (AID 1163). Also: test concentration not given here. Particulars: 3T3-L1 adipocytes viability, higher = more signal.
Assay [3] in a line: compound effects on hepatocellular carcinoma cell viability – HepG2, calcein-AM fluorescence, 48 h, basal, profiling panel (AID 1164). Also: test concentration not given here. Particulars: higher = more signal.
Assay [4] in a line: compound effects on multiple myeloma cell viability – MM1S, calcein-AM fluorescence, 48 h, basal, profiling panel (AID 1165).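 Also: viability of MM1S multiple myeloma cells under basal unstimulated conditions; test concentration not given here.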 The settings on record: higher = more signal.
Assay [5] can be described thus: calcein-AM signal in unstimulated myeloma cells – cell-based, calcein-AM fluorescence, 48 h, PK04 Diversity Set, profiling panel (AID 1166).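 Also: cells grown under basal conditions without added stimulus; test concentration not given here.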 Particulars: RPMI8226 myeloma viability, higher = more signal.
A short description of assay [6]: JC-1 mitochondrial signal, unstimulated HepG2 cells – cell-based, JC-1 fluorescence, 24 h, 100 nL compound, profiling panel (AID 1167). Also: test concentration not given here. The settings on record: HepG2 mitochondrial potential, higher = more signal.
Assay [7] in a line: JC-1 mitochondrial signal, unstimulated adipocytes – cell-based, JC-1 fluorescence, 3T3-L1 adipocytes, 24 h, 100 nL compound, profiling panel (AID 1168). Also: test concentration not given here. Particulars: JC-1 mitochondrial fluorescence, higher = more signal, called active from +8 up or from −8 down.
A short description of assay [8]: JC-1 mitochondrial signal, unstimulated myeloma cells – cell-based, JC-1 fluorescence, RPMI8226, 24 h, 100 nL compound, profiling panel (AID 1169). Also: test concentration not given here. Particulars: JC-1 mitochondrial potential fluorescence, higher = more signal.
Assay [9] can be described thus: JC-1 mitochondrial signal, unstimulated MM1S myeloma – cell-based, JC-1 fluorescence, 24 h, 100 nL compound, profiling panel (AID 1170). Also: test concentration not given here. The settings on record: MM1S mitochondrial potential, higher = more signal.
Assay [10] in a line: resazurin metabolic signal in A549 cells – cell-based, resazurin fluorescence, 24 h, PK04 Diversity Set, profiling panel (AID 1171). Also: test concentration not given here. Particulars: A549 viability, higher = more signal, called active from +8 up or from −8 down.
Assay [11] can be described thus: resazurin metabolic signal in HepG2 cells – cell-based, resazurin fluorescence, 24 h, PK04 Diversity Set, profiling panel (AID 1172). Also: test concentration not given here. The settings on record: HepG2 viability, higher = more signal.
Assay [12] is described as follows: budding yeast growth changes without added modifier – OD600, strain BY4716, 24 h, basal condition, primary screen (AID 1173). The settings on record: S. cerevisiae BY4716 growth, OD600, 24 h; higher = more signal, called active from +8 up or from −8 down.
Assay [13] is described as follows: viability profiling in MM1S myeloma cells – cell-based, resazurin fluorescence, basal, 24 h, PK04 Diversity Set, profiling panel (AID 1174). Also: test concentration not given here. Particulars: higher = more signal, called active from +8 up or from −8 down.
The target in assay [14] is Dihydroorotate dehydrogenase (quinone), mitochondrial (Plasmodium falciparum (isolate 3D7)) (UniProt Q08210). The assay can be described thus: inhibition of P. falciparum DHODH – biochemical, C-terminal His tag, absorbance 600 nm, primary screen (AID 1175).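 Also: recombinant parasite enzyme with a five histidine tag at its C terminus; test concentration not given here.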 Particulars: PfDHODH enzyme, DCIP absorbance 600 nm; higher = more signal, called active from +8 up or from −8 down.

Assay [15] can be described thus: inhibition of PAO1 biofilm formation – strain PAO1, LB-PBS medium, absorbance 600 nm, primary screen (AID 1176). Also: test concentration not given here. The settings on record: P. aeruginosa PAO1 growth/biofilm, A600, 12 h; higher = more signal.
Assay [16] can be described thus: growth modulation of vineyard yeast isolate – strain RM11-1a, OD600, basal, 24 h, primary screen (AID 1177).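 Also: cultures grown under basal conditions with no added stressor; test concentration not given here.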 The settings on record: S. cerevisiae RM11-1a growth, OD600, 24 h; higher = more signal, called active from +8 up or from −8 down.
Assay [17] in a line: growth of efflux-deficient E. coli DRC39 – strain DRC39, OD650, 24 h, E. coli filamentation inducers, primary screen (AID 1178).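 Also: growth measured as culture turbidity by optical density at 650 nm; test concentration not given here.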 Particulars: E. coli DRC39 acrAB, higher = more signal, called active from +8 up or from −8 down.
Assay [18] is described as follows: growth of efflux-deficient E. coli DRC39 – strain DRC39, OD650, 48 h, E. coli filamentation inducers, primary screen (AID 1179).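 Also: screen aims at cell division blockers that make cells filament.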 The settings on record: E. coli DRC39 delta-acrAB growth, higher = more signal, called active from +8 up or from −8 down.
The nature of assay [19]: viability profiling in RPMI8226 myeloma cells – cell-based, resazurin fluorescence, basal, 24 h, PK04 Diversity Set, profiling panel (AID 1180).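 Also: RPMI8826 multiple myeloma cell line at 5000 cells per well; test concentration not given here.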 The settings on record: higher = more signal.
The target in assay [20] is E3 ubiquitin-protein ligase XIAP (Homo sapiens) (UniProt P98170). In words: small molecules binding XIAP protein – biophysical, small-molecule microarray, fluorescence 635 nm, primary screen (AID 1181).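 Also: score merges 667 nm emission and signal to noise over triplicate slides.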 Particulars: higher = more signal.
Sequence of E3 ubiquitin-protein ligase XIAP (Homo sapiens) (P98170 whole entry, looked up): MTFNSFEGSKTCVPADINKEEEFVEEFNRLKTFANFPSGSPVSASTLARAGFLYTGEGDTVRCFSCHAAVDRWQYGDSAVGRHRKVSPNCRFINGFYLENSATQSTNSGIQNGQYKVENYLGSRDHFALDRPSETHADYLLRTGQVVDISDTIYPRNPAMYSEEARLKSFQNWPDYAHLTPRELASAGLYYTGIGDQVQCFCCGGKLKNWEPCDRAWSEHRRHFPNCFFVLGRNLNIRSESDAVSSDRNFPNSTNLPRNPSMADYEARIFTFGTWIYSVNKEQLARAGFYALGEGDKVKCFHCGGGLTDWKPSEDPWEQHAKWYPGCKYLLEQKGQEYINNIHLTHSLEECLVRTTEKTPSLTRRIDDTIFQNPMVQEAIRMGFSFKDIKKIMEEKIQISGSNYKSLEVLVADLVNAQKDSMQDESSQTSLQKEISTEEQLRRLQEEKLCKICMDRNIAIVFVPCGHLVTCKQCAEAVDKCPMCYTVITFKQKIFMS

Sequence of Dihydroorotate dehydrogenase (quinone), mitochondrial (Plasmodium falciparum (isolate 3D7)) (Q08210 whole entry, looked up): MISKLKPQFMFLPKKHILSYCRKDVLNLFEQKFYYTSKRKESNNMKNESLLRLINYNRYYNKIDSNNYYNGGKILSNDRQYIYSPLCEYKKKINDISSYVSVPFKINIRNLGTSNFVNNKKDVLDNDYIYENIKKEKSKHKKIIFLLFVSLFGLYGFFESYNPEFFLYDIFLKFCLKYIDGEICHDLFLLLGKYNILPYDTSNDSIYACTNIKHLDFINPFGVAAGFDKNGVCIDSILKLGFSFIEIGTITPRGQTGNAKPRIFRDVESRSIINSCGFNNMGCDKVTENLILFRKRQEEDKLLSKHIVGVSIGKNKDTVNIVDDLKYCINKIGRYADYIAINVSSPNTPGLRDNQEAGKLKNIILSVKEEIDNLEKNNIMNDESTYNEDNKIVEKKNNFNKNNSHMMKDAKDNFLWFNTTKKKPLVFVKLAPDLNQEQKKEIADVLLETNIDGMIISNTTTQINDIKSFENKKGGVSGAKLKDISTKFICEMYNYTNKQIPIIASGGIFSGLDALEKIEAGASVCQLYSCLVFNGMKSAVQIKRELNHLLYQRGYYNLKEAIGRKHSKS

Take `COC(=O)[C@@]1(Cc2ccccc2)[C@@H]2C(=CC(=O)[C@H]2CC(=O)C(=O)N(C)C)CN1C(=O)c1ccccc1`: the z-score is 0.349 in [1]; 0.108 in assay [2]; 0.11 in [3]; -2.52 in [4]; -1.81 in assay [5]; 2.58 in assay [6]. Also, the z-score in assay [7] is -0.0995 (inactive); in [8] it was -0.791; in assay [9], -2.68; in [10] it was -1.11 (inactive); in assay [11], -1.24; in assay [12], 0.292 (inactive). Also, the z-score was -5.19 (inactive) in assay [13]; -0.0856 (inactive) in [15]; -0.224 (inactive) in assay [16]; 0.677 (inactive) in assay [17]; -0.0631 (inactive) in assay [18]; -5.21 in [19]. Moreover, the composite z-score in assay [14] is -0.435 (inactive); in [20] it was 0.0239.

`C=CCN1C(=O)[C@@]2(CCS(=O)(=O)c3ccccc3)N=C(c3ccc(OCCCO)cc3)O[C@H]2c2ccccc21`: the z-score was 0.0843 in assay [1]; 0.473 in [2]; 0.684 in assay [3]; -0.786 in [4]; -2.05 in assay [5]; -0.692 in assay [6]. The z-score in assay [7] was 1.79 (inactive); in assay [8], -0.995; in assay [9], 0.0237; in assay [10], -0.812 (inactive); in assay [11], -0.436; in [12] it was 0.698 (inactive). The z-score is -0.427 (inactive) in [13]; 0.563 (inactive) in assay [15]; 1.45 (inactive) in assay [16]; -0.0209 (inactive) in assay [17]; 0.242 (inactive) in [18]; -2.12 in [19]. Also, the composite z-score in assay [14] is -0.218 (inactive); in [20], -0.0421.

For `CO[C@H]1O[C@H](CO)[C@@H](OC(=O)Nc2ccccc2-c2ccccc2)[C@H](OC(=O)Nc2ccc3c(c2)OCO3)[C@H]1OC(=O)Nc1ccc2c(c1)OCO2`, the z-score was 0.673 in [1]; -0.31 in [2]; -0.521 in assay [3]; -1.02 in [4]; -2.75 in assay [5]; 0.844 in assay [6]. Besides, the z-score is 1.48 (inactive) in assay [7]; -1.01 in assay [8]; 0.823 in assay [9]; 0.262 (inactive) in assay [10]; -0.396 in assay [11]; 1.66 (inactive) in [12]. Also, the z-score was -0.262 (inactive) in [13]; 3.65 (inactive) in assay [15]; 2.5 (inactive) in assay [16]; 1.2 (inactive) in assay [17]; 0.0265 (inactive) in [18]; -0.564 in assay [19]. For the same compound, the composite z-score in assay [14] is -0.763 (inactive); in assay [20] it was 0.25.

For `CC(C)C[C@@H]1NC(=O)[C@@H]2C[C@H](C(=O)NCCCCCN)[C@H](c3ccc(O)cc3)N2C1=O`, the z-score in assay [1] was 0.0318; in assay [2], 0.484; in [3], -0.354; in assay [4] it was -0.0387; in assay [5], 0.286; in assay [6] it was -0.502. Further, the z-score was -0.259 (inactive) in assay [7]; 0.7 in assay [8]; 0.698 in [9]; -0.676 (inactive) in assay [10]; -1.3 in [11]; 0.732 (inactive) in assay [12]. Besides, the z-score in assay [13] is -0.205 (inactive); in assay [15], -0.226 (inactive); in assay [16], 1.04 (inactive); in assay [17], -0.496 (inactive); in [18], -0.728 (inactive); in [19], -0.354. Besides, the values for the composite z-score in assay [14] and in [20] were 0.582 (inactive) and 0.0015, respectively.

Take `CCOC(=O)C1=CC[C@@H](c2ccc(OCc3ccccc3)c(OC)c2)N(S(=O)(=O)c2ccc(C)cc2)[C@H]1c1ccc(SC)cc1`: the z-score in assay [1] was -0.568; in assay [2] it was 0.211; in assay [3], 0.355; in assay [4] it was -0.821; in assay [5], -0.906; in assay [6] it was 1.37. The z-score was -1.14 (inactive) in [7]; 0.419 in assay [8]; -0.598 in assay [9]; 1.33 (inactive) in assay [10]; 0.579 in assay [11]; 0.49 (inactive) in assay [12]. In addition, the z-score in assay [13] was -0.107 (inactive); in [15], 1.64 (inactive); in [16] it was -0.759 (inactive); in assay [17] it was -0.286 (inactive); in [18], -0.361 (inactive); in [19], -0.455. Also, the composite z-score is -0.322 (inactive) in assay [14] and 0.307 in assay [20].

For `CC(=O)NCCCC[C@@H]1NC(=O)[C@H]2C[C@@H](C(=O)NCCCC[N+](C)(C)C)[C@@H](c3cccc(OCCO)c3)N2C1=O`, the z-score in assay [1] is -0.443; in assay [2], 0.247; in assay [3], -0.641; in assay [4] it was -1.7; in [5] it was 0.206; in assay [6], 0.105. The z-score in [7] is 0.169 (inactive); in assay [8] it was -0.336; in assay [9] it was 1.03; in assay [10], -0.549 (inactive); in [11], -0.704; in assay [12], 0.294 (inactive). In addition, the z-score in [13] is 0.785 (inactive); in [15], 0.45 (inactive); in [16], -0.724 (inactive); in assay [17], 0.417 (inactive); in assay [18], -0.369 (inactive); in [19], 0.228. For the same compound, the figures for the composite z-score in assay [14] and in [20] were -30.8 (active) and 0.0223, respectively.

For the compound `CCCC[C@@H]1C[C@H]1[C@@H](NC(=O)c1ccccc1)c1ccc(C(F)(F)F)cc1`, the z-score in [1] is -1.46; in assay [2], -0.999; in assay [3], -0.959; in assay [4], 0.256; in [5], -0.372; in assay [6] it was 0.494. The z-score in [7] is -0.259 (inactive); in assay [8], 0.677; in [9], -1.24; in assay [10], -0.0143 (inactive); in [11], 1.09; in [12] it was 0.628 (inactive). Also, the z-score in [13] is 0.142 (inactive); in assay [15], 0.479 (inactive); in assay [16], 0.176 (inactive); in assay [17], 0.1 (inactive); in assay [18] it was 0.155 (inactive); in [19], 0.329. Moreover, the composite z-score was 0.573 (inactive) in assay [14] and -0.369 in [20].

For `CCOc1cc(C(O)C2C=CC3C(=O)N(C)C(=O)C3N2Nc2ccccc2)ccc1O` (stereo not given), the z-score is -0.157 in [1]; -0.0778 in assay [2]; -0.243 in [3]; -2.21 in assay [4]; -0.429 in assay [5]; -1.48 in [6]. Also, the z-score in assay [7] is -0.725 (inactive); in [8], -0.868; in [9], -0.536; in assay [10], -0.0004 (inactive); in assay [11] it was -0.687; in [12], 1.11 (inactive). In addition, the z-score was -0.328 (inactive) in [13]; 0.807 (inactive) in [15]; 2.32 (inactive) in [16]; -0.501 (inactive) in [17]; -0.861 (inactive) in assay [18]; -0.323 in [19]. The composite z-score is 0.684 (inactive) in assay [14] and 0.312 in [20].

`COC(=O)Cn1c(C(=O)N(C)C)cc2c1C[C@H]1CN(C(=O)c3ccccc3)[C@@](Cc3ccc(F)cc3)(C(=O)OC)[C@@H]21`: the z-score was -0.0599 in assay [1]; -1.23 in [2]; 0.0845 in assay [3]; -1.38 in assay [4]; -1.58 in [5]; 0.0394 in assay [6]. Further, the z-score is -0.53 (inactive) in assay [7]; 0.446 in [8]; -0.148 in assay [9]; -0.421 (inactive) in [10]; -0.836 in assay [11]; 2.15 (inactive) in [12]. In addition, the z-score was -0.702 (inactive) in assay [13]; 0.743 (inactive) in [15]; 1.34 (inactive) in [16]; -0.61 (inactive) in assay [17]; -0.582 (inactive) in assay [18]; -0.795 in assay [19]. For the same compound, the results for the composite z-score in assay [14] and in [20] were 0.289 (inactive) and -0.13, respectively.
